The panel holds about 79,000 compounds, 15% with a hit somewhere; the sample as a whole holds those more often. The source made the active and inactive calls. Rule as the data show it: active = growth inhibition above about 70%; inactive = the rest.
Assays:
[1] = NCI Yeast Anticancer Drug Screen. Data for the rad50 strain (AID 155);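 also: 0% = growth of vehicle-only cultures of the same strain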; conditions: S. cerevisiae rad50 strain growth inhibition, stronger effect = higher value
How it was run: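 Compounds were tested on a yeast strain with an engineered DNA damage repair alteration; the reported value is growth inhibition normalised to vehicle treatment.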

[2] = NCI Yeast Anticancer Drug Screen. Data for the mec2-1 strain (AID 157); conditions: S. cerevisiae mec2-1 strain, stronger effect = higher value
How it was run: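 Each compound was tested on mec2-1 yeast, a strain altered in DNA damage repair or cell cycle control. Growth inhibition is reported relative to vehicle.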

[3] = NCI Yeast Anticancer Drug Screen. Data for the sgs1 mgt1 strain (AID 161);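 also: 0% = growth of cultures given vehicle only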; conditions: S. cerevisiae sgs1 mgt1 strain, stronger effect = higher value
How it was run: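 Inhibition of yeast growth, normalised to vehicle-treated controls, is reported for a strain bearing genetic alterations in DNA damage repair.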

[4] = NCI Yeast Anticancer Drug Screen. Data for the cln2 rad14 strain (AID 165);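 also: 0% = growth equal to vehicle treated cultures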; conditions: S. cerevisiae cln2 rad14 strain, stronger effect = higher value
How it was run: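 Test compounds were added to cln2 rad14 yeast cultures; inhibition of growth was then determined by comparison with vehicle treatment.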

[5] = NCI Yeast Anticancer Drug Screen. Data for the bub3 strain (AID 167); conditions: S. cerevisiae bub3 mutant strain, stronger effect = higher value
How it was run: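 Growth of a checkpoint-deficient yeast mutant is measured after compound exposure. Values represent inhibition relative to vehicle.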

[6] = NCI Yeast Anticancer Drug Screen. Data for the mlh1 rad18 strain (AID 175); conditions: S. cerevisiae mlh1 rad18 strain growth inhibition, stronger effect = higher value
How it was run: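 Inhibition values reflect reduced growth of mutant yeast versus vehicle-treated controls following compound exposure; the mutations affect DNA damage repair.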

[7] = at 5.0 µM (retest, dose inferred, filed as 0.5)
[8] = at 50.0 µM (retest, dose inferred, filed as 5.0)

Measured: growth inhibition

C[n+]1c(-c2ccc(/C=N/Nc3ccnc(N/N=C/c4ccc(-c5cn6ccccc6[n+]5C)cc4)n3)cc2)cn2ccccc21
active: [1]; [7] 99% | [1]; [8] 99% | [1]; at 50.0 µM 99.3% | [2]; [7] 100% | [2]; [8] 99% | [2]; at 50.0 µM 99.5% | [3]; [7] 99% | [3]; [8] 99% | [3]; at 50.0 µM 99.2% | [4]; [7] 98% | [4]; [8] 99% | [4]; at 50.0 µM 99.3% | [5]; [7] 99% | [5]; [8] 99% | [5]; at 50.0 µM 99.4% | [6]; [7] 99% | [6]; [8] 99% | [6]; at 50.0 µM 99.2%

O=NN(CCCl)C(=O)Nc1cc(=O)[nH]c(SCc2ccccc2)n1
inactive: [1]; [7] -23% | [1]; [8] 52% | [1]; at 50.0 µM 8.95% | [2]; [7] 3% | [2]; [8] 10% | [2]; at 50.0 µM -3.6% | [3]; [7] -10% | [3]; [8] 33% | [3]; at 50.0 µM 4.7% | [4]; [7] 14% | [4]; [8] 12% | [4]; at 50.0 µM 45.5% | [5]; [7] 5% | [5]; [8] 30% | [5]; at 50.0 µM 16.9% | [6]; [7] -11% | [6]; at 50.0 µM 66.5%
active: [6]; [8] 70%

CC(=O)O[C@@H]1CO[C@H]2O[C@H]3[C@@H](C(C=O)=C[C@H](O)[C@@H]4C5=C(C(C)C)CC[C@]5(C)CC[C@@]34C)[C@@]2(O)C1=O
active: [1]; [7] 99% | [1]; [8] 99% | [1]; at 50.0 µM 92.1% | [2]; [7] 99% | [2]; [8] 100% | [2]; at 50.0 µM 92.8% | [3]; [7] 97% | [3]; [8] 100% | [3]; at 50.0 µM 92.7% | [4]; [7] 94% | [4]; [8] 98% | [4]; at 50.0 µM 91% | [5]; [7] 97% | [5]; [8] 99% | [5]; at 50.0 µM 91.3% | [6]; [7] 98% | [6]; [8] 99% | [6]; at 50.0 µM 91.7%

O=Cc1c(I)cc(I)c(O)c1I
active: [1]; [8] 88% | [1]; at 50.0 µM 98.6% | [2]; [8] 99% | [2]; at 50.0 µM 98.7% | [3]; [7] 79% | [3]; [8] 100% | [3]; at 50.0 µM 97.9% | [4]; [8] 97% | [4]; at 50.0 µM 95.1% | [5]; at 50.0 µM 96.8% | [6]; [8] 97% | [6]; at 50.0 µM 97.3%
inactive: [1]; [7] 45% | [2]; [7] 46% | [4]; [7] 42% | [5]; [7] 44% | [5]; [8] 67% | [6]; [7] 56%

CC(=O)OC1CCC2(C)C(=CCC3C2CCC2(C)C3CC(C(N)=O)C2C(C)=O)C1 (configuration not stated)
inactive: [1]; [7] -2% | [1]; [8] 25% | [1]; at 50.0 µM 49% | [2]; [7] 1% | [2]; at 50.0 µM 14.6% | [3]; [7] 6% | [4]; [7] -3% | [4]; [8] 57% | [4]; at 50.0 µM 61.6% | [5]; [7] 9% | [5]; at 50.0 µM 7.4% | [6]; [7] -1% | [6]; at 50.0 µM 59.3%
active: [2]; [8] 79% | [3]; [8] 75% | [3]; at 50.0 µM 76.8% | [5]; [8] 97% | [6]; [8] 70%

Cc1ccccc1Sc1ncnc2ccccc12
active: [1]; at 50.0 µM 85.5% | [2]; at 50.0 µM 73.8% | [3]; [8] 70% | [6]; at 50.0 µM 70.9%
inactive: [1]; [7] 2% | [1]; [8] 34% | [2]; [7] 3% | [2]; [8] 49% | [3]; [7] -13% | [3]; at 50.0 µM 55.5% | [4]; [7] 1% | [4]; [8] -1% | [4]; at 50.0 µM 5.45% | [5]; [7] -5% | [5]; [8] 7% | [5]; at 50.0 µM 37.6% | [6]; [7] -7% | [6]; [8] 48%

CCOC(=O)Oc1ccc(C)cc1[N+](=O)[O-]
active: [6]; at 50.0 µM 88.3%
inactive: [1]; [7] -1% | [1]; [8] 13% | [1]; at 50.0 µM 67.6% | [2]; [7] -4% | [2]; [8] 1% | [2]; at 50.0 µM 31.1% | [3]; [7] -1% | [3]; [8] 2% | [3]; at 50.0 µM 47.5% | [4]; [7] 2% | [4]; [8] 12% | [4]; at 50.0 µM 55.6% | [5]; [7] -1% | [5]; [8] 4% | [5]; at 50.0 µM 23.6% | [6]; [7] -3% | [6]; [8] 20%

CC(C)(C)CCCC(C(=O)O)c1ccccc1 (configuration not stated)
active: [1]; at 50.0 µM 82.6% | [2]; at 50.0 µM 75.8% | [4]; at 50.0 µM 76.8% | [6]; at 50.0 µM 85.1%
inactive: [1]; [7] 0% | [1]; [8] 50% | [2]; [7] -10% | [2]; [8] 54% | [3]; [7] -2% | [3]; [8] 31% | [3]; at 50.0 µM 63% | [4]; [7] -10% | [4]; [8] 60% | [5]; [7] -7% | [5]; [8] 57% | [5]; at 50.0 µM 55.1% | [6]; [7] -7% | [6]; [8] 49%

NC(=O)SCC(=O)Nc1ccccc1
active: [1]; [8] 82% | [1]; at 50.0 µM 86.5% | [2]; [8] 83% | [3]; [8] 82% | [3]; at 50.0 µM 87.8% | [4]; [8] 81% | [4]; at 50.0 µM 80% | [5]; [8] 83% | [5]; at 50.0 µM 83.6% | [6]; [8] 87% | [6]; at 50.0 µM 87.2%
inactive: [1]; [7] 5% | [2]; [7] -1% | [2]; at 50.0 µM 67.9% | [3]; [7] 1% | [4]; [7] 5% | [5]; [7] 3% | [6]; [7] 3%
